# Rows were chosen to be rich in hits. Some 0.86% of all compounds tested hit in one or more screens of this group.
# PGK inhibitor – inhibitors of T. brucei phosphoglycerate kinase; P07378; PGK/GAPDH coupled, Kinase-Glo luminescence, 60 min; Potency, µM (highest dose often 57.5 µM), for the others: at the top dose activity change, negative = inhibition, hits mostly inhibitors; 0.043% of 380,000 active; AID 602233; note: nearly all actives have a fitted effect of over 60% in size
#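 Luminescent ATP detection (Kinase-Glo Plus) follows a 60-minute room-temperature incubation, with wells lacking PGK as controls. Buffer: 100 mM TEA (pH 7.6), 5 mM MgCl2, 0.01% Tween-20. Coupling enzyme GAPDH (100 nM final) supplies unstable 1,3-BPG in-well.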
# RECQ1 inh-1 – RECQ1 (human) helicase inhibition; RECQ1 DNA unwinding, red fluorescence kinetic read; Potency, µM (titrated, usually from 57.3 µM), without a hit: top-dose activity, negative = inhibition, most hits filed as inhibitors; 0.54% of 240,000 active;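 note: plate controls were vehicle for no effect and no enzyme for full effect; nearly all actives have a fitted effect of over 30% in size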
#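 50 nM RECQ1T1 preincubated 15 min with compound in Tris pH 8.0 buffer with MgCl2, DTT, Tween-20 and 2.5 ug/ml poly(dI-dC); started with 200 nM TAMRA/BHQ-2 forked duplex and 2 mM ATP. Unwinding read as fluorescence (525/598 nm), two reads 2 h apart.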
# FEN1 inhibitor – human FEN1 inhibition; P39748; Recombinant FEN1 flap cleavage, fluorescence, 15 min; Potency, µM (top dose mostly 114 µM), for the others: top-dose activity change, negative = inhibition, actives largely listed as inhibitors; 0.35% of 390,000 active; note: nearly all actives have a fitted effect of over 65% in size
#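 Enzyme 10 nM, 15 min RT preincubation with compound; start with substrate 50 nM final; reads at 0 and 15 min; qHTS titration, four-parameter Hill fit.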
# APE1 inh – blocks human APE1 abasic DNA cleavage | recombinant APE1, TAMRA/BHQ-2 abasic DNA cleavage fluorescence | AID 2517 | P27695 | Potency, µM (series often up to 65.8 µM), without a hit: at the top dose activity change, negative = inhibition, usual class: inhibitors | 0.35% of 350,000 active;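 note: plate controls were vehicle for no effect and reference inhibitor for full effect; nearly all actives have a fitted effect of over 55% in size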
#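 Enzyme (0.75 nM final) and test compound are incubated 15 min at room temperature before adding 50 nM quenched THF abasic-site duplex. Cleavage dequenches TAMRA, followed at 525/598 nm over three reads one minute apart.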
# BLM helicase inh – blocks DNA unwinding by human BLM helicase; P54132; AID 2528; 0.2% of 350,000 active; recombinant BLM DNA unwinding, fluorescence dequenching; Potency, µM (highest dose often 56.1 µM), inactives show at the highest dose activity change, negative = inhibition, actives largely listed as inhibitors;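 note: plate controls were vehicle for no effect and no enzyme for full effect; nearly all actives have a fitted effect of over 35% in size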
# GLS inh – blocks human kidney-isoform glutaminase activity | O94925 | GLS enzymatic activity, qHTS titration | Potency, µM (top dose mostly 45.5 µM), without a hit: at the top dose activity change, negative = inhibition, actives largely listed as inhibitors | 0.21% of 410,000 active | AID 624170
#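 Enzyme dispensed in phosphate buffer (45 mM, pH 8.2, 0.02% Tween-20), compounds pinned in, then 1 mM L-glutamine solution and the glutamate oxidase–HRP–Amplex Red mix added; fluorescence read immediately and again after 30 min at room temperature.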
# RECQ1 inh conf – confirmation of human RECQ1 helicase inhibitors; shares compounds with RECQ1 inh-1; 28% of 610 active; Potency, µM (doses to about 229 µM), without a hit: top-dose activity change, negative = inhibition, usual class: inhibitors; AID 2708; RECQ1 helicase DNA unwinding, fluorescence; note: nearly all actives have a fitted effect of over 45% in size
# ADP FP counter – ADP displacement flagged in RECQ1 inhibitor counter-screen. shares compounds with RECQ1 inh-1. ADP fluorescence polarization displacement counterscreen. 27% of 530 active. Potency, µM (top dose mostly 228 µM), for the others: top-dose activity change, negative = inhibition, hits mostly inhibitors; note: nearly all actives have a fitted effect of over 45% in size
# RECQ1 inh-2 – confirmation of human RECQ1 helicase inhibitors; AID 504841; recombinant RECQ1 DNA unwinding, red fluorescence; Potency, µM (top dose mostly 119 µM), for inactives: at the highest dose activity, negative = inhibition, usual class: inhibitors; 15% of 1,100 active; shares compounds with RECQ1 inh-1; note: nearly all actives have a fitted effect of over 50% in size
# The depositor's hits bear a star; i = inactive; ? = inconclusive; . = no result shown; [ ] = remark or other dose. Calls come from the whole dose curve; as a rule, active = well fitted curve in the direction sought with a large enough effect; inconclusive = small, poorly fitted or top-dose-only effect, or another doubt; inactive = no such curve, though single readings can be large; an effect the other way counts as inactive or inconclusive. Unless noted, % is set by controls: 0 for no effect and ±100 for the full control effect; potency is the fitted concentration of half-maximal effect.
SMILES,PGK inhibitor,RECQ1 inh-1,FEN1 inhibitor,APE1 inh,BLM helicase inh,GLS inh,RECQ1 inh conf,ADP FP counter,RECQ1 inh-2
COc1ccc(-c2nc(CSCC(=O)N3CCN(c4cccc(C)c4C)CC3)c(C)o2)cc1OC,-4%,.,?,.,-1%,2%,.,.,.
CN(C)/C=C/C(=O)c1ccc(Br)cc1,-5%,?,-13%,21%,-4%,2%,.,.,-30%
CCOC(=O)C1=C(N)n2c(s/c(=C\c3ccco3)c2=O)=C(C(=O)OC(C)C)C1c1ccco1 (stereo unspecified),-10%,32µM*,-10%,?,-12%,12%,.,.,-26%
Cc1cccc(NS(=O)(=O)c2ccc3c(c2)CCN3C(=O)CCC(=O)O)c1C,-2%,.,2%,.,-2%,15%,.,.,.
COc1ccc2cc(C(C)c3nc4ccccc4c(=O)n3N)ccc2c1 (stereo unspecified),i,28µM*,-4%,5%,-10%,-2%,.,.,-23%
COc1cc2[nH]c(=S)nc(NCC3CCCO3)c2cc1OC (stereo unspecified),i,-4%,-9%,-1%,3%,-30%,.,.,.
CCNc1ccc2c(Cl)cc(=O)oc2c1,0%,35µM*,-2%,-4%,0%,2%,.,.,-38%
Cc1cccc(Nc2nc(-c3ccccc3)c3cc(C)ccc3n2)c1,7%,.,-5%,.,-7%,-2%,.,.,.
O=C(NN=C1CCCC1)c1cc(Br)ccc1O,-5%,.,-3%,9%,-6%,13%,.,.,.
COc1ccc(C)cc1NC(=O)CC1NCCNC1=O (stereo unspecified),9%,.,-2%,.,-1%,12%,.,.,.
CCC(C)CCCCC(=O)NC(CCN)C(=O)NC(C(=O)NC(CCN)C(=O)NC1CCNC(=O)C(C(C)O)NC(=O)C(CCN)NC(=O)C(CCN)NC(=O)C(CC(C)C)NC(=O)C(Cc2ccccc2)NC(=O)C(CCN)NC1=O)C(C)O (stereo unspecified),.,5µM*,.,.,7.9µM*,0%,2.8µM*,?,.
CCO[C@@H]1O[C@H](C(COCc2ccccc2)OCc2ccccc2)[C@H](OCc2ccccc2)[C@H]1O (stereo partly specified),.,.,.,0%[21 µM],.,.,.,.,.
O=C(O)c1ccccc1-c1c2ccc(=O)cc-2oc2cc(O)ccc12,.,32µM*,.,28µM*,32µM*,20%,112µM*,0.5µM*,79µM*
CCC(/C=C1\Sc2ccc(OC)cc2N1CCO)=C\c1sc2ccc(OC)cc2[n+]1CCO,?,13µM*,35µM*,?,?,16%,.,.,45µM*
Cc1ccc(C)c(Nc2nc3c(S(=O)(=O)c4ccc(C(C)C)cc4)nnn3c3ccsc23)c1,1%,.,-2%,.,-5%,5%,.,.,.
Cc1ccnc2ccc(I)cc12,.,.,14%,.,.,.,.,.,.
CS(=O)(=O)N1CCN(c2ccc([N+](=O)[O-])c(NCc3ccc(Cl)cc3)c2)CC1,-7%,32µM*,-5%,2%,16µM*,12%,.,.,?
O=C(N/N=C/c1ccc(O)c(O)c1)c1ccc(CSc2cccc3cccnc23)cc1,1%,11µM*,?,-11%,-19%,-5%,-14%[114 µM],18%[91.9 µM],.
